Values joined by “and” are separate entries in the source; they are usually repeats but may differ in a detail not shown here. Equal entries are not always repeated. Results filed as inconclusive are left out. Active and inactive are the calls of the source. Unless noted, calls follow the shape of the dose curve; as a rule, active = well fitted curve in the direction sought with a large enough effect in the repeat runs; inconclusive = weak or mixed curves; inactive = no such curve, though single readings can be large; an effect the other way counts as inactive or inconclusive.
What was measured:
[1] = qHTS assay to identify small molecule agonists of the RXR signaling pathway - cell viability counter screen (AID 1159529); also: nearly all actives have a fitted effect of over 50% in size; also: potency is read from the fitted curve at half-maximal effect
How it was run: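 CellTiter-Glo luminescence gave viability in the wells also read for beta-lactamase. Cells (RXR-alpha-UAS-bla HEK 293T, 2% charcoal-stripped FBS medium) had 5 hr plating, then 16 hr compound exposure at 37 C; tetraoctyl ammonium bromide served as positive control.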

[2] = qHTS assay to identify small molecule antagonists of the retinoid acid receptor (RAR) signaling pathway - cell viability counter screen (AID 1159551); also: nearly all actives have a fitted effect of over 35% in size; also: potency is read from the fitted curve at half-maximal effect
How it was run: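 Measured by luminescent ATP detection, viability reflects C3RL4 cells treated 6 h at 37 C with test chemicals in the presence of 1 uM (final) retinol.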

[3] = qHTS assay to identify small molecule antagonists of the retinoic acid receptor (RAR) signaling pathway (AID 1159552; also: nearly all actives have a fitted effect of over 50% in size; also: potency is read from the fitted curve at half-maximal effect)
How it was run: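 Luminescent RARE reporter read-out in C3RL4 cells: 6 hr co-treatment at 37 C of test compounds with retinol at 1 uM final. Cells plated overnight beforehand; luciferase reagent incubated 30 min at room temperature before reading.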

[4] = qHTS assay to identify small molecule antagonists of the estrogen related receptor (ERR) signaling pathway from Tox21 library - cell viability counter screen (AID 1224834); also: nearly all actives have a fitted effect of over 30% in size; also: potency is read from the fitted curve at half-maximal effect
How it was run: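 Seeded ERR cells were rested 6 h at 37 C/5% CO2 before compounds, positive and negative controls or DMSO were added. Incubation continued for 17.5 h, and viability was then quantified by CellTiter-Fluor fluorescence.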

[5] = target: Luciferin 4-monooxygenase (Photinus pyralis) (UniProt P08659); assay: qHTS assay to identify small molecule inhibitors of firefly luciferase (AID 1224835); also: nearly all actives have a fitted effect of over 25% in size; also: potency is read from the fitted curve at half-maximal effect
Sequence of Luciferin 4-monooxygenase (Photinus pyralis) (P08659 whole entry, looked up): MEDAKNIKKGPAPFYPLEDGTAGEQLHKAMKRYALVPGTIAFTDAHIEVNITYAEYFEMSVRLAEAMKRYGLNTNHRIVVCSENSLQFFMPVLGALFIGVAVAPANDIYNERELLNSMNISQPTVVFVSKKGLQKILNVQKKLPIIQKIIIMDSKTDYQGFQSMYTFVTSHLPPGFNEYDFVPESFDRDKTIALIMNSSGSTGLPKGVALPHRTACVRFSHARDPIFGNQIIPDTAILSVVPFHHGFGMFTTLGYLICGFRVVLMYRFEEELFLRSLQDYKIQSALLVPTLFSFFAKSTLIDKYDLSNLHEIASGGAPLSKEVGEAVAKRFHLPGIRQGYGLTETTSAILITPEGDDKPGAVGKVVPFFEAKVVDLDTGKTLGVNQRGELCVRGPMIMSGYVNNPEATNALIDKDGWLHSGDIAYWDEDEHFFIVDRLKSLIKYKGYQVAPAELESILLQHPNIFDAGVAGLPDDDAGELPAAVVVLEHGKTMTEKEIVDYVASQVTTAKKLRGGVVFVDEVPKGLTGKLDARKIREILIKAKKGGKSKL
How it was run: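 Quantitative HTS format; KM concentrations of both substrates. Purified P. pyralis FLuc activity quantified from luminescence images.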

[6] = qHTS assay to identify small molecule agonists of the constitutive androstane receptor (CAR) signaling pathway - cell viability counter screen (AID 1224836); also: nearly all actives have a fitted effect of over 45% in size; also: potency is read from the fitted curve at half-maximal effect
How it was run: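 Cell viability multiplexed with the CAR agonist screen: CellTiter-Fluor fluorescence after 23 hr at 37 C. HepG2-CYP2B6-hCAR cells got compounds at 15 concentrations with PK11195 at 0.75 uM final.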

[7] = qHTS assay to identify small molecule antagonists of the constitutive androstane receptor (CAR) signaling pathway - cell viability counter screen (AID 1224837); also: nearly all actives have a fitted effect of over 45% in size; also: potency is read from the fitted curve at half-maximal effect
How it was run: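 To flag cytotoxic false antagonists, HepG2 hCAR/CYP2B6-2.2kb cells were treated 23 hr with 15-concentration compound series and 50 nM CITCO at 37 C/5% CO2; CellTiter-Fluor fluorescence was the measured end point.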

[8] = target: Nuclear receptor subfamily 1 group I member 3 (Homo sapiens) (UniProt Q14994); assay: qHTS assay to identify small molecule antagonists of the constitutive androstane receptor (CAR) signaling pathway (AID 1224838);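 also: HepG2 cells stably expressing hCAR with CYP2B6 luciferase reporter stimulated by CITCO; nearly all actives have a fitted effect of over 40% in size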; also: potency is read from the fitted curve at half-maximal effect
Sequence of Nuclear receptor subfamily 1 group I member 3 (Homo sapiens) (Q14994 whole entry, looked up): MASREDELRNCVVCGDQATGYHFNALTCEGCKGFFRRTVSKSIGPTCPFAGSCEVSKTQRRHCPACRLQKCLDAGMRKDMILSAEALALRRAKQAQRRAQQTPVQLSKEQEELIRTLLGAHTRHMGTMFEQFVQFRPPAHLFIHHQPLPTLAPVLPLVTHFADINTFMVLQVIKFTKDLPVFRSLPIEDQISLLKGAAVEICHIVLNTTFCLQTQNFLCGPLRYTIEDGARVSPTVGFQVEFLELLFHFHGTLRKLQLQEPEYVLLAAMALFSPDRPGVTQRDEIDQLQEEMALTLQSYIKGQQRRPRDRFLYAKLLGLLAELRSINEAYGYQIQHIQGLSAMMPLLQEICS
How it was run: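 Human hepatoma HepG2 cells expressing hCAR and a CYP2B6 promoter (2.2 kb) luciferase construct; compound titration (15 points) with 50 nM CITCO final, 24 h at 37 C/5% CO2; luminescence via ONE-Glo after 30 min at room temperature.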

[9] = target: Nuclear receptor subfamily 1 group I member 3 (Homo sapiens) (UniProt Q14994); assay: qHTS assay to identify small molecule agonists of the constitutive androstane receptor (CAR) signaling pathway (AID 1224839);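 also: HepG2 cells stably carrying human CAR and a CYP2B6 luciferase reporter; nearly all actives have a fitted effect of over 15% in size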
How it was run: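 Luminescent ONE-Glo read-out after 24 hr, 37 C exposure of double-stable HepG2-CYP2B6-hCAR reporter cells to a 15-point compound series, in the presence of 0.75 uM PK11195 (final).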

[10] = qHTS assay to identify small molecule antagonists of the estrogen related receptor signaling pathway with the pleiotropic PPARgamma coactivator (PGC) from Tox21 10K library - cell viability counter screen (AID 1224840; active = well fitted cell-killing curve with a large enough effect in the repeat runs, not every such curve was filed as active; also: nearly all actives have a fitted effect of over 40% in size; also: potency is read from the fitted curve at half-maximal effect)
How it was run: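 Seeded PGC/ERR cells (2,000/well, 6 h, 37 C/5% CO2) get compound by pin tool; 17.5 h incubation at 37 C; CellTiter-Fluor added, 30 min, fluorescence measured.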

[11] = qHTS assay to identify small molecule agonists of the retinoic acid receptor (RAR) signaling pathway (AID 1159553); conditions: C3RL4 RARE luciferase reporter, agonist, 6 h; activation: at 73.3 µM (top of the series) unless noted
How it was run: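 6 hr compound exposure (DMSO vehicle) of overnight-plated C3RL4 RARE-luc cells at 37 C; luminescence quantified after 30 min RT with luciferase reagent.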

[12] = qHTS assay to identify small molecule antagonists of the estrogen related receptor (ERR) signaling pathway - cell viability counter screen (AID 1224818)
How it was run: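 Compounds dissolved in DMSO were applied to ERR cells seeded at 2,000 per well 6 h earlier. Cell viability followed 17.5 h later via 30-min CellTiter-Fluor fluorescence.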

[13] = qHTS assay to identify small molecule antagonists of the estrogen related receptor (ERR) signaling pathway (AID 1224819; also: potency is read from the fitted curve at half-maximal effect; nearly all actives have a fitted effect of over 50% in size)
How it was run: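 Compounds dissolved in DMSO were pin-transferred onto ERR cells that had been plated 6 h earlier, and cells were then incubated 18 h at 37 C; signal was luciferase luminescence via One-Glo.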

[14] = qHTS assay to identify small molecule agonists of the estrogen related receptor (ERR) signaling pathway (AID 1224820)
How it was run: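 Luminescence readout (One-Glo, 30 min RT) from NTP-supplied ERR cell line exposed to compounds for 18 h at 37 C. Cells seeded 2,000 per well and pre-incubated 6 h before pin-tool compound transfer.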

[15] = system: estrogen-related receptor alpha (ERRalpha) with PGC-1alpha coactivator, human; assay: qHTS assay to identify small molecule antagonists of the estrogen related receptor signaling pathway with the pleiotropic PPARgamma coactivator (PGC) (AID 1224821; calls by dose curve; also: potency is read from the fitted curve at half-maximal effect; nearly all actives have a fitted effect of over 50% in size)
How it was run: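 PGC/ERR reporter cells; 6 h pre-incubation 37 C/5% CO2; pin-tool compound in DMSO, 18 h 37 C; One-Glo added, 30 min RT; luminescence read. qHTS antagonist mode.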

[16] = qHTS assay to identify small molecule antagonists of the estrogen related receptor signaling pathway with the pleiotropic PPARgamma coactivator (PGC) cell viability counter screen (AID 1224822)
How it was run: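 Counter screen for cell viability: PGC/ERR cells, 6 h pre-incubation after plating, 17.5 h compound exposure at 37 C, fluorescence from CellTiter-Fluor after 30 min.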

[17] = qHTS assay to identify small molecule agonists of the estrogen related receptor signaling pathway with the pleiotropic PPARgamma coactivator (PGC) (AID 1224823)
How it was run: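 Luminescence readout (One-Glo, 30 min RT) from PGC/ERR cell line treated 18 h at 37 C with pin-tool-delivered DMSO compound solutions; cells plated 6 h before dosing. Quantitative HTS format.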

[18] = qHTS assay to identify small molecule agonists of the estrogen related receptor signaling pathway with the pleiotropic PPARgamma coactivator (PGC) from Tox21 10K library (AID 1224842); also: nearly all actives have a fitted effect of over 15% in size
How it was run: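 PGC/ERR reporter cells (NTP line) were seeded 2,000 per well, rested 6 h at 37 C/5% CO2, then pin-dosed with compounds in DMSO for 18 h at 37 C; luciferase read by One-Glo luminescence after 30 min at room temperature.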

[19] = target: Thyrotropin receptor (Homo sapiens) (UniProt P16473); assay: qHTS assay to identify small molecule agonists of the thyroid stimulating hormone receptor (TSHR) signaling pathway (AID 1224843; calls by dose curve; also: nearly all actives have a fitted effect of over 45% in size)
Sequence of Thyrotropin receptor (Homo sapiens) (P16473 whole entry, looked up): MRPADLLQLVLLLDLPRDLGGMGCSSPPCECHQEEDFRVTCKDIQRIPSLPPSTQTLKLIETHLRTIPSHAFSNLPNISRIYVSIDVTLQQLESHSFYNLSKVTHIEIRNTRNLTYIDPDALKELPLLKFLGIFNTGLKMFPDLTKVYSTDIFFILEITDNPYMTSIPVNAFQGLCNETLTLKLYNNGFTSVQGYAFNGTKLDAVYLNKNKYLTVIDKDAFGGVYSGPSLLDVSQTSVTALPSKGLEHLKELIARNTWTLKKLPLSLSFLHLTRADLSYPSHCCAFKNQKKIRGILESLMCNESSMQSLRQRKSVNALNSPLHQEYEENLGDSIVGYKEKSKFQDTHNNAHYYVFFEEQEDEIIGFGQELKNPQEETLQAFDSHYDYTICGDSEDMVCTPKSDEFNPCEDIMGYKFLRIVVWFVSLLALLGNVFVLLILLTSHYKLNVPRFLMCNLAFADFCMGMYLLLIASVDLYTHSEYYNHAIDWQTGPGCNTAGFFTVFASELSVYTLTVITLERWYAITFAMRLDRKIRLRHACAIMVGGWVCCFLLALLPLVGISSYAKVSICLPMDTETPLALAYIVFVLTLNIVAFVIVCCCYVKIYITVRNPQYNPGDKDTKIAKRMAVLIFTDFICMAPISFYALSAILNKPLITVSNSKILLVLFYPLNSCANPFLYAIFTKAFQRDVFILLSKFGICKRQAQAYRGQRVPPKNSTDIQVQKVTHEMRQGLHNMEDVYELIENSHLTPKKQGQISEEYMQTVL
How it was run: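 Using 15 concentrations per compound in triplicate, cAMP production was monitored in TSHR-HEK293 cells after 30 min compound incubation at RT; HTRF reagents followed, with fluorescence intensity recorded after 1 h.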

[20] = qHTS assay to identify small molecule antagonists of the estrogen related receptor signaling pathway with the pleiotropic PPARgamma coactivator (PGC) from Tox21 10K library (AID 1224841; call rule not given here; also: potency is read from the fitted curve at half-maximal effect)
How it was run: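 Test chemicals dissolved in DMSO were applied to pre-incubated (6 h) PGC/ERR cells at 2,000 cells/well for an 18 h, 37 C treatment; reporter luminescence was then read using One-Glo.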

Measured: Potency

CN(C)c1ccc(C(=C2C=CC(=[N+](C)C)C=C2)c2ccc(N(C)C)cc2)cc1
inactive: [9]
active: [1] 13.7 µM and 19.5 µM and 19 µM | [2] 17.1 µM and 27.3 µM and 23.7 µM | [3] 7.66 µM and 2.17 µM and 3.76 µM | [4] 9.64 µM and 12.2 µM and 13.3 µM | [5] 17.7 µM and 35.6 µM and 17.4 µM | [6] 7.66 µM and 6.86 µM and 5.96 µM | [7] 8.59 µM and 7.7 µM and 5.31 µM | [8] 27.2 µM and 27.3 µM and 13.3 µM | [10] 9.64 µM and 4.33 µM and 11.9 µM

CC[N+](CC)(CC)CCOc1ccc(/C=C/c2ccccc2)cc1
active: [13] 8.74 µM | [15] 12.3 µM
not listed: [3] | [4] | [6] | [20]
inactive: all other assays above

c1ccsc1
inactive: [1] | [2] | [4] | [5] | [6] | [7] | [8] | [9] | [10] | [19]

Nc1nc(N)nc(-c2cc(Cl)ccc2Cl)n1
inactive: [1] | [2] | [4] | [5] | [6] | [7] | [8] | [9] | [10]

O=C(O)c1cccc(C(F)(F)F)c1
not listed: [3] | [11] | [12] | [13] | [14] | [15] | [16] | [17]
inactive: all other assays above

O=C(Nc1ccc2c(O)c(N=Nc3ccc(N=Nc4ccc(S(=O)(=O)O)cc4)cc3)c(S(=O)(=O)O)cc2c1)c1ccccc1
active: [2] 24.3 µM | [4] 24.3 µM | [5] 35.6 µM | [6] 24.3 µM | [7] 27.3 µM | [10] 24.3 µM | [20] 27.3 µM
inactive: [1] | [11] | [9] | [19]

O=C(O)Cc1ccc2c(c1)C(=O)c1ccccc1CO2
inactive: [1] | [2] | [3] | [4] | [6] | [7] | [10] | [19]
active: [5] 30.9 µM

Sc1nc2ccccc2s1
inactive: [1] | [2] | [3] | [4] | [6] | [8] | [9] | [20] | [18] | [19]

Oc1cc(Cl)cc(Cl)c1Cl
inactive: [1] | [2] | [11] | [6] | [7] | [8] | [9] | [19]

Cc1cc(C(C)(C)C)c(O)c(C)c1Cn1c(=O)n(Cc2c(C)cc(C(C)(C)C)c(O)c2C)c(=O)n(Cc2c(C)cc(C(C)(C)C)c(O)c2C)c1=O
inactive: [1] | [2] | [11] | [4] | [5] | [6] | [7] | [10] | [18] | [19]

OCC(F)(F)F
not listed: [11] | [12] | [13] | [14] | [15] | [16] | [17] | [18]
inactive: all other assays above

C=CC(C)(CCC=C(C)C)OC=O (centres undefined)
inactive: [1] | [2] | [4] | [5] | [6] | [7] | [8] | [9] | [10] | [20] | [19]

COC(=O)Nc1nc2ccc(C(=O)c3ccccc3)cc2[nH]1
inactive: [1] | [2] | [3] | [11] | [6] | [8] | [10] | [19]

[Cl][Pt-2]([Cl])([Cl])[Cl]
inactive: [1] | [2] | [11] | [4] | [6] | [7] | [8] | [10]

COc1cccc(OC)c1C(=O)O
inactive: [1] | [2] | [4] | [5] | [6] | [7] | [8] | [9] | [10] | [19]

CC(C)(C)C1CCC(=O)CC1
inactive: [1] | [2] | [3] | [4] | [5] | [6] | [10] | [20] | [19]

OC[C@H]1O[C@H](O[C@H]2O[C@H](CO)[C@@H](O)[C@H](O)[C@H]2O)[C@H](O)[C@@H](O)[C@@H]1O
inactive: [1] | [2] | [11] | [4] | [5] | [6] | [7] | [10] | [20] | [18] | [19]

NC(=S)NC(N)=S
inactive: [1] | [2] | [3] | [4] | [5] | [6] | [7] | [8] | [9] | [10] | [19]

Clc1sc(Cl)c(Cl)c1Cl
not listed: [3] | [11] | [12] | [13] | [14] | [15] | [16] | [17]
inactive: all other assays above

CCC(COC(=O)CCS)(COC(=O)CCS)COC(=O)CCS
not listed: [3] | [11] | [12] | [13] | [14] | [15] | [16] | [17]
inactive: all other assays above

— PubChem BioAssay (Tox21)
